Compound activity (PubChem BioAssay)
Autofluor counter – counter-screen for toxin protease inhibitors: compound fluorescence; 360,000 tested, 3.1% active; compound autofluorescence counterscreen, microsphere flow cytometry; stronger effect = higher value; AID 624483; fluorescence intensity (test concentration not listed); in the data active means fluorescence intensity above about 16000; inconclusive means no clear call, values can overlap the other calls
Vc quorum ag – inducers of Vibrio cholerae quorum light production without autoinducers | V. cholerae BH1578 lux reporter, luminescence, 6 h | activation, % at 18.7 µM | 350,000 tested, 0.16% active | AID 588436; in the data active means activation mostly above about 9.7%, no sharp cut-off; inconclusive means no clear call, values can overlap the other calls; inactive means mostly below about 3.7%
Anthrax LF inh2 – blocks Bacillus anthracis lethal factor protease. 360,000 tested, 0.12% active. multiplex microsphere protease cleavage assay, LF. inhibition, % at 10 µM. P15917; further: plate controls were buffer without enzyme for full effect and enzyme alone for no effect
Target sequence (P15917 whole entry, looked up): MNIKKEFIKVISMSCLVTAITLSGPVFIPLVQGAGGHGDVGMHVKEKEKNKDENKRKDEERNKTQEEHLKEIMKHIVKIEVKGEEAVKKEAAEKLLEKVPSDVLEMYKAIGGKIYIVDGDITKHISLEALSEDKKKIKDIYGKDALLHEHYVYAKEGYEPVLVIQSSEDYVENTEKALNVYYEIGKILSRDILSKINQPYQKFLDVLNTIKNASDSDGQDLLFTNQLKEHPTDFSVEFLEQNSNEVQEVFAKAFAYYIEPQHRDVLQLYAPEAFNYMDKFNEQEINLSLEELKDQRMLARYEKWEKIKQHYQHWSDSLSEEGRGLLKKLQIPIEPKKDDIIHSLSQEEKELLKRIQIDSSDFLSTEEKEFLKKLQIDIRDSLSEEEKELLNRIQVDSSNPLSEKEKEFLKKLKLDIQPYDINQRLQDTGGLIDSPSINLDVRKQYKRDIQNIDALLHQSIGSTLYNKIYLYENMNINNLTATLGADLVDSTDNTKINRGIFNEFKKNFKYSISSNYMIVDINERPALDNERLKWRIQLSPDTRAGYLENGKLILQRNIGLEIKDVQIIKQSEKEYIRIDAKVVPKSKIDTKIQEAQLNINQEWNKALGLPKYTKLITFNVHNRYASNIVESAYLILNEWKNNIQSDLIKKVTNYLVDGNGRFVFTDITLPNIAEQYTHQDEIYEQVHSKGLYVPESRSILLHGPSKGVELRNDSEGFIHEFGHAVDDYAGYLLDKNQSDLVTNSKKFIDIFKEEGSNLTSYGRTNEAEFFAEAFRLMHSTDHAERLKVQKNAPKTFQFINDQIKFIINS
BoNT A protease – inhibitors of Botulinum neurotoxin A light chain protease; multiplex microsphere protease substrate cleavage, flow cytometry; inhibition, % at 10 µM; 360,000 tested, 0.17% active; AID 588499; further: plate controls were buffer without enzyme for full effect and enzyme alone for no effect
MazEF act – activators of E. coli MazEF toxin-antitoxin RNase | FAM/BHQ RNA-DNA oligo cleavage fluorescence, 5 h | activation, % at 20 µM | 350,000 tested, 0.32% active; in the data active means activation above about 50%
BoNT F protease – BoNT F light chain protease inhibition; Multiplex microsphere protease cleavage assay, flow cytometry; inhibition, % at 10 µM; 360,000 tested, 0.22% active; AID 588497; in the data active means inhibition above about 35%, passing the limit was not always enough; inconclusive means no clear call, values can overlap the other calls; further: plate controls were buffer without enzyme for full effect and enzyme alone for no effect
Starred values were filed as active, the others as inactive; i = inactive; ? = inconclusive; · = no result shown; + = active, no number. A selection: hits, their analogues and other compounds. The true share with any hit is near 3.9%. Unless noted, no stated cut-off is given here; in the data, active means inhibition above about 30%; inconclusive means no clear call, values can overlap the other calls; inactive means below that.

SMILES	Autofluor counter	Vc quorum ag	Anthrax LF inh2	BoNT A protease	MazEF act	BoNT F protease
CSc1ccc(S(=O)(=O)NCc2ccc(C)cc2)cc1	23510*	0	0	-1	-1	-1
Cc1ccc(C2=Nc3ccccc3N=C(c3ccc([N+](=O)[O-])cc3)C2)c(O)c1	2141	5	0	1	7	0
COc1ccccc1C1C(C(=O)c2cc3ccccc3o2)=C(O)C(=O)N1CCN(C)C (centres undefined)	3317	-1	0	2	12	9
CCCCNc1nc(N(C)c2ccccc2)nc(-n2ccnc2)n1	23497*	i	-4	-1	7	-3
Nc1c(C(O)(C(F)(F)F)C(F)(F)F)ccc2ccccc12	17206*	1	-7	-4	-10	-7
COc1ccc(CCN(C)Cc2c(F)cccc2F)cc1OC	23473*	0	-2	?	3	-2
COc1ccc(C(=O)Nc2cc(C)on2)c(OC)c1	?	i	-12	-2	9	-6
COc1ccccc1NC(=O)CCN1C(=O)c2ccccc2C1=O	3571	-1	7	0	10	3
COc1ccc(N(CC(=O)Nc2cccc(C)c2C)S(=O)(=O)c2c(C)n[nH]c2C)cc1	20057*	-2	-1	?	-7	-1
CCOC(=O)N1CCN(C(=O)CN(c2cccc(OC)c2)S(C)(=O)=O)CC1	19270*	3	4	?	-6	4
COC(=O)C1C(=O)C2=C(CC1C)NC(C)=C(C(=O)OC(C)C)C2c1ccc(OC)c(O)c1 (centres undefined)	22658*	i	2	1	5	3
CC(C)CCP(=O)(O)c1ccccc1	22957*	0	2	1	-1	3
CCc1nnc(SCC(=O)Nc2nccs2)n1CC	4385	i	-3	3	2	1
Cc1cccc(C(=O)N/N=C/c2ccncc2)c1	16845*	5	-2	-2	1	-3
Cc1cc(CC(C)C)n(-c2nc3ccccc3c(=O)n2OCc2ccccc2)n1	23326*	-1	-3	?	-3	-6
CCOc1ccc(NC(=O)c2cccc(-n3cnnn3)c2)cc1	23535*	-2	-2	?	-2	-4
N#Cc1c2n(c3c(=O)n(Cc4ccccc4)cnc13)CCCC2	17920*	0	-2	-5	0	-7
O=C(NCCN1CCC(n2c(=O)[nH]c3ccccc32)CC1)c1ccc(Cl)c(Cl)c1	4324	·	-3	0	·	-11
CCOc1cc(N2CCOCC2)c(OCC)cc1NC(=O)COC(=O)c1cc2ccccc2cc1O	2443	0	0	0	2	-2
CC(C)(C)C(=O)NC1CC2CCCC(C1)N2C(=O)Nc1ccccc1 (centres undefined)	·	0	·	·	1	·
O=C1CCN(Cc2ccccc2)C(=O)N1	4182	i	-4	0	8	2
C=CCn1c(SCC(=O)NC2CC2)nnc1-c1cccs1	5315	i	2	1	2	-7
O=C(c1ccco1)N1CCCN(Cc2nc(Cc3ccccc3)no2)CC1	4473	0	0	1	-1	-1
CC(C)C(CCNC(=O)CC(Cc1ccccc1)c1ccco1)c1ccco1 (centres undefined)	17138*	i	-2	-1	-2	-3
CCOc1ccc(NC(=O)NCCCSC2CCCCC2)cc1	22514*	0	1	0	-4	0
SMILES	Autofluor counter	Vc quorum ag	Anthrax LF inh2	BoNT A protease	MazEF act	BoNT F protease
O=C(Nc1ccc(Oc2ccccc2)cc1)C1CCCN(c2ncccn2)C1 (centres undefined)	21093*	1	-4	3	2	7
CCOC(=O)N1CCN(Cc2nc3c(c(=O)n(C)c(=O)n3C)n2CCCc2ccccc2)CC1	20078*	i	-3	2	-17	3
CCn1c(SCC(=O)Nc2ccccc2OC)nnc1-c1cnccn1	16989*	0	-4	-1	7	-2
O=C(NCC1CCN(S(=O)(=O)c2ccccc2)CC1)Nc1ccccc1	4663	0	-7	0	6	?
COCCNC(=O)c1ccc(Cn2c(=S)[nH]c3cc4c(cc3c2=O)OCO4)cc1	22929*	i	1	1	2	-1
CCC(C)c1ccc(NC(=O)C2=CC=CN3CCS(=O)(=O)N=C23)cc1 (centres undefined)	2924	i	-5	0	5	-6
CCn1c(=O)c2ccccc2n2c(SCC(=O)NCc3cccs3)nnc12	23072*	-4	-1	-2	-2	-4
COc1ccc(C(=O)/C=C2/Sc3cc4c(cc3N2C)OCO4)cc1	2029	0	-1	2	-11	-4
COc1ccc(C(=O)Nc2ccc3c(c2)nc(CCNC(C)=O)n3C)cc1	20535*	1	0	0	-7	-2
O=C(O)CNC(=O)C1(NC(=O)OCc2ccccc2)CCCC1	3877	i	10	0	6	3
COc1cccc(N2CN(CCc3ccccc3)CNC2=S)c1	3380	0	?	8	6	50*
CCCc1cn(S(=O)(=O)c2ccc(OC)cc2OC)nc1N	17146*	i	-3	-4	3	-6
Cc1ccc(-n2nnc3c(=O)n(Cc4ccccc4C)cnc32)cc1	4392	0	-11	0	-19	-17
CCOc1ccc(S(=O)(=O)NC(Cc2cnc[nH]2)C(=O)O)cc1 (centres undefined)	2959	0	0	0	4	1
COc1ccccc1NC(=O)CC1C(=O)NCCN1C(=O)Nc1ccccc1 (centres undefined)	21334*	i	3	3	0	5
COc1ccc(C2=Nn3c(nnc3-c3ccccn3)SC2)cc1	24133*	1	-2	?	6	-2
CC(=O)NCCn1c(SCC(=O)NCC2CCCO2)nc2ccccc2c1=O (centres undefined)	22103*	i	-2	-1	-7	-4
COc1cc(C(=O)NNC(=S)Nc2ccc(S(N)(=O)=O)cc2)cc(OC)c1OC	4432	0	1	1	-24	7
Cc1cc(/C=C(\C#N)C(=O)Nc2ccccc2)c(C)n1-c1ccc2c(c1)OCO2	20884*	-4	-2	-4	-9	-9
O=C(N/N=C/c1ccc(Cl)cc1Cl)c1ccc2nc[nH]c2c1	5418	0	-2	0	-29	4
Cc1ccc(Cl)cc1N1C(=O)CC(Sc2ccccc2N)C1=O (centres undefined)	3536	-5	-2	0	-4	3
CCOC(=O)c1c(/N=C/C2C(=O)NC(=O)NC2=O)sc2c1CCC2	3797	i	-4	-1	123*	-2
Cn1cccc1/C=C1\SC(=O)N(c2ccccc2)C1=O	2087	-1	12	2	88*	16
Oc1c(C=C2N=c3ccccc3=N2)sc(=S)n1-c1ccc(F)cc1	2517	0	34*	54*	19	19
